# About 410 targets per protein were measured; listed, in parts, are those with the strongest signals and a random draw of the rest.
# B1: Gal 12 (Homo sapiens), Q96DT0 (protein)
# chain: MSQPSGGRAPGTRIYSWSCPTVMSPGEKLDPIPDSFILQPPVFHPVVPYVTTIFGGLHAGKMVMLQGVVPLDAHRFQVDFQCGCSLCPRPDIAFHFNPRFHTTKPHVICNTLHGGRWQREARWPHLALRRGSSFLILFLFGNEEVKVSVNGQHFLHFRYRLPLSHVDTLGIFGDILVEAVGFLNINPFVEGSREYPAGHPFLLMSPRLEVPCSHALPQGLSPGQVIIVRGLVLQEPKHFTVSLRDQAAHAPVTLRASFADRTLAWISRWGQKKLISAPFLFYPQRFFEVLLLFQEGGLKLALNGQGLGATSMNQQALEQLRELRISGSVQLYCVHS
# Legend:
# Experiment in all cases: glycan array binding signal (z-score within array); higher = stronger binding
# Conditions in all cases: glycan notation: IUPAC condensed, linker removed
# [1] = biological target: Fuc(a1-2)Gal(b1-3)GlcNAc(b1-3)[Neu5Ac(a2-6)Gal(b1-4)GlcNAc(b1-6)]Gal(b1-4)Glc
# Summary of the method: (§1)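 Negative Z-scores can be read as non-binding. The Z-score is calculated within each array and then averaged across arrays of one protein sequence at different concentrations or buffers and across linkers. Arrays, 3228 in all, were curated from the Consortium for Functional Glycomics database and kept only where the protein sequence was available.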
# [2] = biological target: Fuc(a1-2)Gal(b1-3)[Fuc(a1-4)]GlcNAc(b1-2)Man(a1-3)[Fuc(a1-2)Gal(b1-3)[Fuc(a1-4)]GlcNAc(b1-2)Man(a1-6)]Man(b1-4)GlcNAc(b1-4)GlcNAc
# Summary of the method: as §1
# [3] = biological target: Fuc(a1-2)Gal(b1-4)[Fuc(a1-3)]GlcNAc(b1-2)[Fuc(a1-2)Gal(b1-4)[Fuc(a1-3)]GlcNAc(b1-4)]Man(a1-3)[Fuc(a1-2)Gal(b1-4)[Fuc(a1-3)]GlcNAc(b1-2)Man(a1-6)]Man(b1-4)GlcNAc(b1-4)GlcNAc
# Summary of the method: as §1
# [4] = biological target: Fuc(a1-2)Gal(b1-4)[Fuc(a1-3)]GlcNAc(b1-3)GalNAc
# Summary of the method: as §1
# [5] = biological target: Fuc(a1-2)[Gal(a1-3)]Gal(b1-3)GlcNAc(b1-2)Man(a1-3)[Fuc(a1-2)[Gal(a1-3)]Gal(b1-3)GlcNAc(b1-2)Man(a1-6)]Man(b1-4)GlcNAc(b1-4)GlcNAc
# Summary of the method: as §1
# [6] = biological target: Fuc(a1-2)[Gal(a1-3)]Gal(b1-4)GlcNAc(b1-3)GalNAc
# Summary of the method: as §1
# [7] = biological target: Fuc(a1-2)[Gal(a1-3)]Gal(b1-4)[Fuc(a1-3)]GlcNAc(b1-3)GalNAc
# Summary of the method: as §1
# [8] = biological target: Fuc(a1-2)[GalNAc(a1-3)]Gal(b1-4)GlcNAc(b1-3)GalNAc
# Summary of the method: as §1
# [9] = biological target: Fuc(a1-2)[GalNAc(a1-3)]Gal(b1-4)[Fuc(a1-3)]GlcNAc(b1-3)GalNAc
# Summary of the method: as §1
# [10] = biological target: Fuc(a1-3)[Gal(b1-4)]GlcNAc(b1-3)GalNAc
# Summary of the method: as §1
# [11] = biological target: Fuc(a1-3)[Gal(b1-4)]GlcNAc(b1-4)Gal(b1-4)[Fuc(a1-3)]GlcNAc
# Summary of the method: as §1
# Gal(a1-2)Gal = biological target: Gal(a1-2)Gal
# Summary of the method: as §1
# Gal(a1-6)Glc = biological target: Gal(a1-6)Glc
# Summary of the method: as §1
# [12] = biological target: Gal(b1-3)GlcNAc(a1-6)Gal(b1-4)GlcNAc
# Summary of the method: as §1
# [13] = biological target: Gal(b1-3)GlcNAc(b1-2)Man(a1-3)[Gal(b1-3)GlcNAc(b1-2)Man(a1-6)]Man(b1-4)GlcNAc(b1-4)GlcNAc
# Summary of the method: as §1
# [14] = biological target: Gal(b1-3)GlcNAc(b1-3)Gal(b1-4)Glc
# Summary of the method: as §1
# [15] = biological target: Gal(b1-3)GlcNAc(b1-3)Gal(b1-4)GlcNAc(b1-2)Man(a1-3)[Gal(b1-3)GlcNAc(b1-3)Gal(b1-4)GlcNAc(b1-2)Man(a1-6)]Man(b1-4)GlcNAc(b1-4)GlcNAc
# Summary of the method: as §1
# [16] = biological target: Gal(b1-3)GlcNAc(b1-6)GalNAc
# Summary of the method: as §1
# [17] = biological target: Gal(b1-4)GlcNAc(b1-2)[Gal(b1-4)GlcNAc(b1-6)]Man(a1-6)[Gal(b1-4)GlcNAc(b1-2)Man(a1-3)]Man(b1-4)GlcNAc(b1-4)[Fuc(a1-6)]GlcNAc
# Summary of the method: as §1
# [18] = biological target: Gal(b1-4)GlcNAc(b1-3)Gal(b1-4)GlcNAc(b1-3)Gal(b1-4)GlcNAc
# Summary of the method: as §1
# [19] = biological target: Gal(b1-4)GlcNAc(b1-3)Gal(b1-4)GlcNAc(b1-3)Gal(b1-4)GlcNAc(b1-2)[Gal(b1-4)GlcNAc(b1-3)Gal(b1-4)GlcNAc(b1-3)Gal(b1-4)GlcNAc(b1-6)]Man(a1-6)[Gal(b1-4)GlcNAc(b1-3)Gal(b1-4)GlcNAc(b1-3)Gal(b1-4)GlcNAc(b1-2)Man(a1-3)]Man(b1-4)GlcNAc(b1-4)[Fuc(a1-6)]GlcNAc
# Summary of the method: as §1
# [20] = biological target: Gal(b1-4)GlcNAc(b1-3)Gal(b1-4)GlcNAc(b1-3)Gal(b1-4)GlcNAc(b1-3)Gal(b1-4)GlcNAc(b1-2)Man(a1-3)[Gal(b1-4)GlcNAc(b1-3)Gal(b1-4)GlcNAc(b1-3)Gal(b1-4)GlcNAc(b1-3)Gal(b1-4)GlcNAc(b1-2)Man(a1-6)]Man(b1-4)GlcNAc(b1-4)GlcNAc
# Summary of the method: as §1
# [21] = biological target: Gal(b1-4)GlcNAc(b1-3)Gal(b1-4)GlcNAc(b1-3)[Gal(b1-4)GlcNAc(b1-3)Gal(b1-4)GlcNAc(b1-6)]GalNAc
# Summary of the method: as §1
# [22] = biological target: Gal(b1-4)GlcNAc(b1-3)[Gal(b1-4)GlcNAc(b1-6)]Gal(b1-4)GlcNAc
# Summary of the method: as §1
# [23] = biological target: Gal(b1-4)GlcNAc(b1-6)GalNAc
# Summary of the method: as §1
# [24] = biological target: Gal(b1-4)GlcNAc(b1-6)[Gal(b1-4)GlcNAc(b1-3)]GalNAc
# Summary of the method: as §1
# Gal(b1-4)GlcNAc6P = biological target: Gal(b1-4)GlcNAc6P
# Summary of the method: as §1
# Gal3S(b1-4)Glc = biological target: Gal3S(b1-4)Glc
# Summary of the method: as §1
# [25] = biological target: Gal3S(b1-4)[Fuc(a1-3)]Glc6S
# Summary of the method: as §1
# [26] = biological target: Gal3S(b1-4)[Fuc(a1-3)]GlcNAc
# Summary of the method: as §1
binder,measurement,setting,value
B1,glycan array binding signal (z-score),[1],-0.876
same,glycan array binding signal (z-score),[2],6.26
same,glycan array binding signal (z-score),[3],3.71
same,glycan array binding signal (z-score),[4],5.15
same,glycan array binding signal (z-score),[5],-0.674
same,glycan array binding signal (z-score),[6],-0.63
same,glycan array binding signal (z-score),[7],4.56
same,glycan array binding signal (z-score),[8],0.193
same,glycan array binding signal (z-score),[9],2.65
same,glycan array binding signal (z-score),[10],2.44
same,glycan array binding signal (z-score),[11],-0.147
same,glycan array binding signal (z-score),Gal(a1-2)Gal,-0.863
same,glycan array binding signal (z-score),Gal(a1-6)Glc,-0.527
same,glycan array binding signal (z-score),[12],-0.349
same,glycan array binding signal (z-score),[13],0.94
same,glycan array binding signal (z-score),[14],-0.471
same,glycan array binding signal (z-score),[15],-0.574
same,glycan array binding signal (z-score),[16],-0.771
same,glycan array binding signal (z-score),[17],1.75
same,glycan array binding signal (z-score),[18],-0.453
same,glycan array binding signal (z-score),[19],3.44
same,glycan array binding signal (z-score),[20],2.32
same,glycan array binding signal (z-score),[21],-0.119
same,glycan array binding signal (z-score),[22],0.824
same,glycan array binding signal (z-score),[23],0.417
same,glycan array binding signal (z-score),[24],0.954
same,glycan array binding signal (z-score),Gal(b1-4)GlcNAc6P,0.272
same,glycan array binding signal (z-score),Gal3S(b1-4)Glc,0.451
same,glycan array binding signal (z-score),[25],3.19
same,glycan array binding signal (z-score),[26],2.76

# — the supplement of paper PMC8728848
